# Screens: PubChem BioAssay, NMMLSC
# Compounds with a hit are over-represented: about 1.8% of the library has one in this group of screens.
# Myeloid diff MLP – induction of myeloid progenitor differentiation, primary screen, cell-based, flow cytometry, MLPCN library. ER-HoxA9 myeloid progenitors, lysozyme-GFP differentiation. calls only at 10 µM. actives 1% (n = 360,000);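 active means normalized GFP-positive differentiation at or above the plate's own cutoff, the solvent-only control mean plus 3 SD; inconclusive means no clear call, values can overlap the other calls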;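 further: cells exposed to compound for four days before flow analysis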
# Granule exo inh – LAMP-1 surface exposure blockers, TALL-104 cells – cell-based, flow cytometry, MLPCN library, primary screen; TALL-104 LAMP-1 surface exposure; cells stimulated with thapsigargin and PMA; actives 0.66% (n = 360,000); inhibition, % at 10 µM;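 active means inhibition above about 55%, limit read from the data; inconclusive means no clear call, values can overlap the other calls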
# ABCB6 inh MLPCN – ABCB6 transporter inhibitors, primary screen, K562-ABCB6 cells, flow cytometry, MLPCN library; ATP-binding cassette sub-family B member 6 (Homo sapiens), Q9NP58; K562-ABCB6 porphyrin accumulation, 1 h; stronger effect = lower value; fluorescence ratio to DMSO, % at 10 µM; actives 0.19% (n = 360,000); AID 602162, 2011;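 active means fluorescence ratio to DMSO below 75%, the collection mean minus 3 SD; inconclusive means too few cells collected in the well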;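 further: signal is porphyrin accumulated inside mitochondria; 100% equals median channel fluorescence of DMSO control wells; lower ratio means ABCB6 inhibition with less porphyrin fluorescence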
# Target sequence (Q9NP58 whole entry, looked up): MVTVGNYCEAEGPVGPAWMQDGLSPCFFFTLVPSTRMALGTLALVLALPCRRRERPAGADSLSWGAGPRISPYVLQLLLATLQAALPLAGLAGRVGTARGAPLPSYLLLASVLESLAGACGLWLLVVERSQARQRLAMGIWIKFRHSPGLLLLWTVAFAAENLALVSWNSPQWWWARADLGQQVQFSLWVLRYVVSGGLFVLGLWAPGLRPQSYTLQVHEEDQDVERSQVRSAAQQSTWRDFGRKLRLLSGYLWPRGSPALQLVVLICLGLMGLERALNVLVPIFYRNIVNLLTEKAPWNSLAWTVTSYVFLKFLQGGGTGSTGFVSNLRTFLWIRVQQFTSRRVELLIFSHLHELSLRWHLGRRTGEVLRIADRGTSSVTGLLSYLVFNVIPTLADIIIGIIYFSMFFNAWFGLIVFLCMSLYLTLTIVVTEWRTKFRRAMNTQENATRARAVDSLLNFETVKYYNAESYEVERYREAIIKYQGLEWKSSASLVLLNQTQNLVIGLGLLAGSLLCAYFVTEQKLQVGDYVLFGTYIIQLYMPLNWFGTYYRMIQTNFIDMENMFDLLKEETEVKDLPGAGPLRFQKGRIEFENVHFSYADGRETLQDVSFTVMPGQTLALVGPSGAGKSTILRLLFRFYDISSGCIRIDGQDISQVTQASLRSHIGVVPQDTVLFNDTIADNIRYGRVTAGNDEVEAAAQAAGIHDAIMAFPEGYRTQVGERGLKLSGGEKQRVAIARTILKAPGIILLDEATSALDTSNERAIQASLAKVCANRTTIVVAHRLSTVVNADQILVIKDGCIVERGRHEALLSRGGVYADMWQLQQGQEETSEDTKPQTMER
# Numbers without * were called inactive; i = inactive; ? = inconclusive; nt = no result given; + = active, no number.
SMILES,Myeloid diff MLP,Granule exo inh,ABCB6 inh MLPCN
CC1(c2ccc([N+](=O)[O-])cc2)NC(=O)N(CC(=O)Nc2ccc(N3CCCCC3)cc2)C1=O (centres undefined),+,-2,91
CCOC(=O)CN1C(=O)C2Cc3ccccc3CN2C1=S (centres undefined),i,2,89
Fc1ccc(-c2csc3ncnc(N4CCN(c5ccccc5)CC4)c23)cc1,i,-4,95
Cc1nnc(-c2cccc(Br)c2)c2cn(-c3ccc(Br)cc3)nc12,i,-2,101
CCOC(=O)C1=CCC(c2ccc(Cl)cc2)N(S(=O)(=O)c2ccc(C)cc2)C1 (centres undefined),i,21,102
Cc1cccc(C)c1NC(=O)COC(=O)c1cc[n+]([O-])cc1,i,6,94
Cc1ccc(C2/C=C\CC(NC(=O)OCC3c4ccccc4-c4ccccc43)CC(=O)N2Cc2ccccc2)cc1 (centres undefined),i,4,97
Cc1ccc(-c2nc(SC(C)C(=O)N3CCCC3)n[nH]2)cc1 (centres undefined),i,3,94
COc1ccccc1CNCC(O)(c1ccc(Cl)cc1)c1ccc(Cl)cc1,+,3,99
COc1nc(OC)nc(N2CCC(C(=O)NCC3CCCCC3)CC2)n1,i,0,97
O=C(c1ccccc1F)N1CCCc2ccccc21,+,8,90
CCOC(=O)C1C(c2ccccc2Cl)NC(=O)N(C)C1(O)C(F)(F)F (centres undefined),+,-5,102
COC(=O)Cc1ccc(NC(=S)NCCO)cc1,i,7,94
O=C(NCCN1CCCC1=O)C1CCC(=O)N(CCc2cccc(F)c2)C1 (centres undefined),i,-1,98
Cc1nc(N2CCN(c3ccccn3)CC2)c2c(C)c(C(=O)N3CCN(c4cccc(Cl)c4)CC3)sc2n1,i,26,93
COc1ccc(Nc2nc3cc(C)ccc3cc2C#N)cc1,+,2,151
CCC(C)Sc1cc(-c2nc3cc(C)ccn3c2NC2CCCCC2)ccc1OC (centres undefined),+,-3,265
CCCn1c(N)c(C(=O)CN(C)CC(=O)Nc2cc(C)ccc2C)c(=O)[nH]c1=O,i,-3,93
COc1ccc(-c2c(-c3cc(OC)c(OC)c(OC)c3)noc2C)cn1,nt,-3,90
COc1ccc(/C=C2\CC/C(=C\c3ccc(OC)c(OC)c3)C2=O)cc1OC,i,1,92
O=C(c1cccc(NS(=O)(=O)c2ccc(F)c(F)c2)c1)N1CCN(Cc2ccccc2)CC1,i,1,102
CCn1cc(C(=O)O)c(=O)c2cc(F)c(N3CCN(C(=S)Nc4ccccc4OC)CC3)cc21,i,1,99
Cc1ccc(C(=O)/C=C/c2ccc(Br)cc2)o1,+,0,100
COCOCCn1cc(CN2CCS(=O)(=O)N(Cc3ccc(-c4ccc(F)nc4)cc3)C(C)C2=O)nn1 (centres undefined),i,0,97
CN1/C(=C\C=Nc2ccc3ccccc3c2)C(C)(C)c2ccccc21,i,45,106
SMILES,Myeloid diff MLP,Granule exo inh,ABCB6 inh MLPCN
O=C(Nc1ccccc1N1CCCC1)c1cc2ccccc2o1,i,-1,107
CCOc1ccc(C2C(C#N)=C(N)SC(N)=C2C#N)cc1OCC,+,-2,95
O=c1[nH]c(=O)n2c(c1-c1ccccc1)OC(CBr)C2 (centres undefined),i,0,90
N#Cc1c(N)nc(Sc2ccc(Cl)cc2)c(C#N)c1-c1ccccc1Cl,+,79*,98
CC(Cc1ccccc1)NC(=O)CCNNC(=O)c1ccncc1 (centres undefined),i,-4,102
Cc1ccc(/C=C/C(=O)NCCc2c[nH]c3ccccc23)o1,i,2,101
COc1ccccc1-c1c(C(F)(F)F)oc2cc(OC(=O)c3ccc([N+](=O)[O-])cc3)ccc2c1=O,i,2,96
COc1ccc(N=C2SCC(=O)N2CCc2ccc(OC)c(OC)c2)cc1,i,-4,100
CCN(CC)S(=O)(=O)c1ccc(N2Cc3ccccc3C2=N)cc1,+,2,103
C/C(=N\N=C(/N)SC1CC(=O)N(c2cccc(Cl)c2)C1=O)c1cccs1 (centres undefined),i,4,98
